Compounds without any hit were thinned out: in the full panel of roughly 79,000, 15% have a hit. Calls of active or inactive are those of the source. Rule as the data show it: active = growth inhibition above about 70%; inactive = the rest.
Tests used:
[1] = NCI Yeast Anticancer Drug Screen. Data for the rad50 strain (AID 155);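 also: 0% = growth of vehicle-only cultures of the same strain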; settings: S. cerevisiae rad50 strain growth inhibition, active compounds read high
How it was run: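 Genetically altered yeast (DNA repair pathway); compound treatment; growth inhibition vs vehicle ctrl.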

[2] = NCI Yeast Anticancer Drug Screen. Data for the mec2-1 strain (AID 157); settings: S. cerevisiae mec2-1 strain, active compounds read high
How it was run: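 Readout is yeast growth inhibition, normalised to vehicle-treated controls, in the mec2-1 strain exposed to compound.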

[3] = NCI Yeast Anticancer Drug Screen. Data for the sgs1 mgt1 strain (AID 161);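 also: 0% = growth of cultures given vehicle only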; settings: S. cerevisiae sgs1 mgt1 strain, active compounds read high
How it was run: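 Growth of a repair-deficient yeast mutant was monitored after compound treatment and expressed as inhibition relative to vehicle-treated cultures.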

[4] = NCI Yeast Anticancer Drug Screen. Data for the cln2 rad14 strain (AID 165);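 also: 0% = growth equal to vehicle treated cultures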; settings: S. cerevisiae cln2 rad14 strain, active compounds read high
How it was run: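 Relative to vehicle controls, growth inhibition of compound-treated cln2 rad14 yeast was recorded.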

[5] = NCI Yeast Anticancer Drug Screen. Data for the bub3 strain (AID 167); settings: S. cerevisiae bub3 mutant strain, active compounds read high
How it was run: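 Yeast carrying a defined mutation is treated with each compound, and growth is compared with that of vehicle-exposed cells to give inhibition.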

[6] = NCI Yeast Anticancer Drug Screen. Data for the mlh1 rad18 strain (AID 175); settings: S. cerevisiae mlh1 rad18 strain growth inhibition, active compounds read high
How it was run: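 Test agents were incubated with a yeast strain of defined genotype (DNA damage repair defect). Inhibition of growth was derived by comparison with vehicle-exposed cultures.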

[7] = at 5.0 µM (retest, dose inferred, filed as 0.5)
[8] = at 50.0 µM (retest, dose inferred, filed as 5.0)

Measured: growth inhibition

CCOC1=Cc2c(oc3c(C(C)(C)C)cc(OCC)cc23)OC(C(C)(C)C)=C1
active: [1]; [8] 95% | [1]; at 50.0 µM 71.2% | [2]; [8] 98% | [2]; at 50.0 µM 85.3% | [3]; [8] 97% | [3]; at 50.0 µM 73.4% | [4]; [8] 96% | [4]; at 50.0 µM 75.7% | [5]; [8] 98% | [5]; at 50.0 µM 78.7% | [6]; [8] 94%
inactive: [1]; [7] 22% | [2]; [7] 22% | [3]; [7] 28% | [4]; [7] 13% | [5]; [7] 32% | [6]; [7] 44% | [6]; at 50.0 µM 19.6%

C1=CC2OC2CCCCCCCC1 (mixture of isomers)
active: [1]; [8] 75% | [1]; at 50.0 µM 83.2% | [2]; [8] 80% | [3]; [8] 78% | [3]; at 50.0 µM 84.8% | [5]; [8] 73% | [6]; [8] 90% | [6]; at 50.0 µM 70.9%
inactive: [1]; [7] 7% | [2]; [7] 0% | [2]; at 50.0 µM 62.5% | [3]; [7] 2% | [4]; [7] -2% | [4]; [8] 59% | [4]; at 50.0 µM 31.6% | [5]; [7] -5% | [5]; at 50.0 µM 50.7% | [6]; [7] 1%

O=S(=O)(O)CC[S][Sn]([S]CCS(=O)(=O)O)([c]1ccccc1)[c]1ccccc1 (tested in a mixture with another compound)
active: [1]; [7] 84% | [1]; [8] 98% | [1]; at 50.0 µM 71.9% | [2]; [8] 98% | [2]; at 50.0 µM 83.2% | [3]; [7] 92% | [3]; [8] 97% | [3]; at 50.0 µM 88.6% | [4]; [8] 94% | [4]; at 50.0 µM 79.8% | [5]; [8] 97% | [5]; at 50.0 µM 86.2% | [6]; [7] 94% | [6]; [8] 96% | [6]; at 50.0 µM 90.7%
inactive: [2]; [7] 48% | [4]; [7] 28% | [5]; [7] 59%

O=c1[nH]c2c([N+](=O)[O-])cc(Cl)cc2nc1/C=C(\O)c1cccc2ccccc12
inactive: [1]; [7] 0% | [2]; [7] 10% | [2]; at 50.0 µM 62.2% | [3]; [7] -10% | [4]; [7] -1% | [5]; [7] -3% | [6]; [7] -7%
active: [1]; [8] 86% | [1]; at 50.0 µM 77% | [2]; [8] 75% | [3]; [8] 81% | [3]; at 50.0 µM 89.5% | [4]; [8] 87% | [4]; at 50.0 µM 82.4% | [5]; [8] 88% | [5]; at 50.0 µM 71.5% | [6]; [8] 85% | [6]; at 50.0 µM 72.2%

COC1/C=C/OC2(C)Oc3c(C)c(O)c4c5c(cc(O)c4c3C2=O)N=C(O5)/C(C)=C\C=C\C(C)C(O)C(C)C(O)C(C)C(OC(C)=O)C1C (configuration not stated)
active: [1]; [8] 99% | [2]; [8] 99% | [3]; [8] 96% | [4]; [8] 99% | [5]; [8] 99% | [6]; [8] 98%
inactive: [1]; [7] 5% | [1]; at 50.0 µM 55.2% | [2]; [7] -71% | [2]; at 50.0 µM 60% | [3]; [7] -60% | [3]; at 50.0 µM 53.6% | [4]; [7] 28% | [4]; at 50.0 µM 53.5% | [5]; [7] 3% | [5]; at 50.0 µM 48.5% | [6]; [7] 4% | [6]; at 50.0 µM 60.6%

N#Cc1c(Cl)nnc(-c2ccccc2)c1-c1ccccc1
inactive: [1]; [7] 6% | [2]; [7] 8% | [3]; [7] -8% | [4]; [7] -1% | [4]; [8] 66% | [5]; [7] 1% | [6]; [7] 4%
active: [1]; [8] 81% | [1]; at 50.0 µM 89.3% | [2]; [8] 84% | [2]; at 50.0 µM 92.2% | [3]; [8] 83% | [3]; at 50.0 µM 92.8% | [4]; at 50.0 µM 93.8% | [5]; [8] 91% | [5]; at 50.0 µM 93.5% | [6]; [8] 91% | [6]; at 50.0 µM 93.6%

COc1ccc2cc(Br)ccc2c1
inactive: [1]; [7] 4% | [1]; [8] -25% | [1]; at 50.0 µM 10.3% | [2]; [7] 6% | [2]; [8] -2% | [2]; at 50.0 µM 5.1% | [3]; [7] 2% | [3]; [8] 1% | [3]; at 50.0 µM 9.85% | [4]; [7] 8% | [4]; [8] -2% | [4]; at 50.0 µM -10.4% | [5]; [7] 32% | [5]; [8] 6% | [5]; at 50.0 µM -0.55% | [6]; [7] 4% | [6]; [8] -2% | [6]; at 50.0 µM 17.2%

CCCCC(=O)N/N=C(\C)[C@]1(O)Cc2c(O)c3c(c(O)c2[C@@H](OC2CC(N)C(O)C(C)O2)C1)C(=O)c1c(OC)cccc1C3=O (some centres not stated)
active: [1]; [8] 97% | [1]; at 50.0 µM 98.7% | [2]; [8] 97% | [2]; at 50.0 µM 99.2% | [3]; [8] 97% | [4]; [8] 89% | [4]; at 50.0 µM 97.1% | [5]; [8] 98% | [5]; at 50.0 µM 98.5% | [6]; [8] 97% | [6]; at 50.0 µM 98.5%
inactive: [1]; [7] 64% | [2]; [7] -12% | [3]; [7] 17% | [3]; at 50.0 µM 51.5% | [4]; [7] 8% | [5]; [7] 15% | [6]; [7] 17%

C/C(=N/NC(=S)Nc1ccc(C)cc1)c1ccccn1
active: [1]; [8] 99% | [1]; at 50.0 µM 79.2% | [2]; [8] 99% | [2]; at 50.0 µM 84.9% | [3]; [8] 99% | [3]; at 50.0 µM 88.5% | [4]; [8] 99% | [4]; at 50.0 µM 88.3% | [5]; [8] 99% | [5]; at 50.0 µM 90% | [6]; [8] 99% | [6]; at 50.0 µM 87.9%
inactive: [1]; [7] 31% | [2]; [7] 33% | [3]; [7] 32% | [4]; [7] -15% | [5]; [7] -7% | [6]; [7] 20%

— PubChem BioAssay (NCI)
